# Experimental data published in PubChem BioAssay (NCATS).
# Several values for one entry are separate records, joined by “and”; a condition that tells them apart may be missing. Identical values can stand only once. Unmarked numbers belong to inactive results. Records with an inconclusive call do not appear. Activity calls are given as the source filed them. Unless noted, calls follow the shape of the dose curve; as a rule, active = well fitted inhibition curve with a large enough effect; inconclusive = small, poorly fitted or top-dose-only effect; inactive = flat fitted curve, though single readings scatter.
# Tests used:
# [1] = Drug repurposing screens with cells derived from glioblastoma tumor samples (AID 1345199); details: GBM patient neurospheres viability, ATP luminescence, 48 h; also: nearly all actives have a fitted effect of over 40% in size; also: potency is read from the fitted curve at half-maximal effect; as to activity, negative = cell killing: % is scaled to controls: 0 for no effect and ±100 for the full control effect
# How it was run: (§1)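 Primary testing used CD133+ neurospheres from four GBM patients, seven concentrations, 48 h exposure and ATP-based viability; confirmation added three slower-growing patient lines.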
# [2] = tested on: astro; assay: as above; details: viability, ATP luminescence, 48 h; series mostly up to 45.9 µM
# How it was run: as §1
# [3] = biological target: Nuclear receptor subfamily 1 group I member 2 (Rattus norvegicus) (UniProt Q9R1A7); assay: qHTS assay for small molecule activators of the rat pregnane X receptor (rPXR) signaling pathway (AID 651751; call rule not given here; also: 0% is about no effect); details: rPXR reporter cells, luciferase (One-Glo), 24 h
# [4] = at 45.9 µM (top of the series), tumour line B
# [5] = at 45.9 µM (top of the series), tumour line D
# [6] = at 46.1 µM (top of the series), tumour line C
# [7] = at 20 µM (top of the series), tumour line C
# [8] = at 21.2 µM (top of the series), tumour line B
# [9] = at 21.2 µM (top of the series), tumour line D
# Nuclear receptor subfamily 1 group I member 2 (Rattus norvegicus), sequence (Q9R1A7 whole entry, looked up): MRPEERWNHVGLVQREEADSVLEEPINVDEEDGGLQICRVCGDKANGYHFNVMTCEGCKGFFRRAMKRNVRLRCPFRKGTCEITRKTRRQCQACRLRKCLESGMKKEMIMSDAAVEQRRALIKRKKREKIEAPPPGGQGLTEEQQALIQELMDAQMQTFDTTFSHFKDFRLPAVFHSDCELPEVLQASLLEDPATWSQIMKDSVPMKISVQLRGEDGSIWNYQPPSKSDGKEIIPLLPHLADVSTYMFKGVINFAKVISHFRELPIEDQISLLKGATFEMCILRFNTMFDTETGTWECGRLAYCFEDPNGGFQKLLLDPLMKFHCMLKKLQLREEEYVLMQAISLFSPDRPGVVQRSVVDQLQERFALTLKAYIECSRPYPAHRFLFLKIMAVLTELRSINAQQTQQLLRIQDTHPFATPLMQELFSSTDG
structure (smiles),measurement,setting,value
C[N+]1(C)CCCCC1COC(=O)C(O)(c1ccccc1)c1ccccc1 (centres undefined),"activity, negative = cell killing",[1]; [4],-0.912%
same,"activity, negative = cell killing",[1]; [5],-3.36%
same,"activity, negative = cell killing",[1]; [6],-16.5%
same,Potency,[2],inactive
C=CCN1CC[C@]23c4c5ccc(O)c4O[C@H]2[C@@H](O)C=C[C@H]3[C@H]1C5,"activity, negative = cell killing",[1]; [4],-22.5%
same,"activity, negative = cell killing",[1]; [5],3.8%
same,"activity, negative = cell killing",[1]; [6],-4.91%
same,Potency,[2],inactive
O=c1[nH]cc(N(CCCl)CCCl)c(=O)[nH]1,"activity, negative = cell killing",[1]; [4],-11%
same,"activity, negative = cell killing",[1]; [5],-17.9%
same,"activity, negative = cell killing",[1]; [6],-21.9%
same,Potency,[2],inactive
C#CC(C)(O)CC (centres undefined),"activity, negative = cell killing",[1]; [4],-22.2%
same,"activity, negative = cell killing",[1]; [5],-11.4%
same,"activity, negative = cell killing",[1]; [6],-2.82%
same,Potency,[2],inactive
O=C(NCNC(=O)NC1C(=O)NC(=O)N1CO)NC1C(=O)NC(=O)N1CO (centres undefined),"activity, negative = cell killing",[1]; [4],-11.9%
same,"activity, negative = cell killing",[1]; [5],3.73%
same,"activity, negative = cell killing",[1]; [6],-7.65%
same,Potency,[2],inactive
c1ccc2sc(SNC3CCCCC3)nc2c1,"activity, negative = cell killing",[1]; [4],-13.7%
same,"activity, negative = cell killing",[1]; [5],-11.7%
same,"activity, negative = cell killing",[1]; [6],-8.99%
same,Potency,[2],inactive
CC[C@H]1[C@@H]2C[C@H]3[C@@H]4N(C)c5ccccc5[C@]45C[C@@H](C2[C@H]5O)N3[C@@H]1O (some centres undefined),"activity, negative = cell killing",[1]; [7],5.4%
same,"activity, negative = cell killing",[1]; [8],2.75%
same,"activity, negative = cell killing",[1]; [9],6.31%
same,Potency,[2],inactive
C[C@]12CCC(=O)C[C@@H]1CC[C@@H]1[C@@H]2CC[C@]2(C)[C@@H](O)CC[C@@H]12,"activity, negative = cell killing",[1]; [4],-19.9%
same,"activity, negative = cell killing",[1]; [5],-25.4%
same,"activity, negative = cell killing",[1]; [6],-25.5%
same,Potency,[1]; tumour line A,12.6 µM (active)
same,max response,[3],6.67% and 13%
CC(=O)O[C@H]1CC[C@H]2[C@@H]3CCC4=CC(=O)CCC4=C3C=C[C@]12C,"activity, negative = cell killing",[1]; [4],-12.7%
same,"activity, negative = cell killing",[1]; [5],-6.7%
same,"activity, negative = cell killing",[1]; [6],-16.1%
same,Potency,[2],inactive
CN[C@H]1C[C@@H](N)[C@H](O)[C@@H](O[C@@H]2O[C@H](CO)[C@H](O)[C@@H]3OC4(O[C@H]23)O[C@H](C(N)CO)[C@H](O)[C@H](O)[C@H]4O)[C@@H]1O (some centres undefined),"activity, negative = cell killing",[1]; [5],-24.2%
same,"activity, negative = cell killing","[1]; at 46 µM (top of the series), tumour line A",-23.6%
same,"activity, negative = cell killing",[1]; [6],9% and -3.99%
same,Potency,[2],inactive
C[C@]12CC[C@H]3[C@@H](CC[C@@]45O[C@@H]4C(O)=C(C#N)C[C@]35C)[C@@H]1CC[C@@H]2O,"activity, negative = cell killing",[1]; [4],0.146%
same,"activity, negative = cell killing",[1]; [5],-21.9%
same,"activity, negative = cell killing",[1]; [6],-5.72%
same,Potency,[2],inactive
C[C@]12CCC(=O)C=C1C=C[C@@H]1[C@@H]2CC[C@@]2(C)[C@H]1CC[C@@]2(O)CCC(=O)O,"activity, negative = cell killing",[1]; [7],15.7%
same,"activity, negative = cell killing",[1]; [8],-2.69%
same,"activity, negative = cell killing",[1]; [9],-8.65%
same,Potency,[2],inactive
CN(C)CCCCCCN(C)C (tested in a mixture with another compound),"activity, negative = cell killing",[1]; [4],-12.5%
same,"activity, negative = cell killing",[1]; [5],-12.1%
same,"activity, negative = cell killing",[1]; [6],-16.2%
same,Potency,[2],inactive
N#CC1(N2CCCCC2)CCCCC1,"activity, negative = cell killing",[1]; [4],-11.3%
same,"activity, negative = cell killing",[1]; [5],-14.5%
same,"activity, negative = cell killing",[1]; [6],-18%
same,Potency,[2],inactive
COc1ccc(OC)c([C@@H](O)[C@H](C)N)c1,"activity, negative = cell killing",[1]; [4],-15.8%
same,"activity, negative = cell killing",[1]; [5],-1.31%
same,"activity, negative = cell killing",[1]; [6],-18.1%
same,Potency,[2],inactive
C[C@@H]1[C@@H]2Cc3ccc(O)cc3[C@@]1(C)CCN2CC1CC1,"activity, negative = cell killing",[1]; [4],-1.24%
same,"activity, negative = cell killing",[1]; [5],-18.9%
same,"activity, negative = cell killing",[1]; [6],6.7%
same,Potency,[2],inactive
[2H]C([2H])([2H])[C@H](N)Cc1ccccc1,"activity, negative = cell killing",[1]; [4],-8.74%
same,"activity, negative = cell killing",[1]; [5],-8.54%
same,"activity, negative = cell killing",[1]; [6],-22.7%
same,Potency,[2],inactive
O=C1CCCCC1CN1CCCCC1 (centres undefined),"activity, negative = cell killing",[1]; [4],-12.3%
same,"activity, negative = cell killing",[1]; [5],4.04%
same,"activity, negative = cell killing",[1]; [6],-15.7%
same,Potency,[2],inactive
O=C(NC(=O)c1c(F)cccc1F)Nc1ccc(Cl)c(Oc2ncc(C(F)(F)F)cc2Cl)c1,"activity, negative = cell killing",[1]; [4],-0.522%
same,"activity, negative = cell killing",[1]; [5],-21.9%
same,"activity, negative = cell killing",[1]; [6],-19.8%
same,Potency,[2],inactive
CCN1C[C@]2(COC)[C@H](O)C[C@H](OC)[C@@]34[C@@H]5C[C@@]6(O)[C@H](OC(=O)c7ccccc7)[C@@H]5[C@@](OC(C)=O)([C@@H]([C@H](OC)[C@H]23)[C@@H]14)[C@@H](O)[C@@H]6OC,"activity, negative = cell killing",[1]; [4],-6.48%
same,"activity, negative = cell killing",[1]; [5],-4.25%
same,"activity, negative = cell killing",[1]; [6],8.16%
same,Potency,[2],inactive
NCC(O)c1cccc(O)c1 (centres undefined),"activity, negative = cell killing",[1]; [4],-9.47%
same,"activity, negative = cell killing",[1]; [5],-16.5%
same,"activity, negative = cell killing",[1]; [6],-10.7%
same,Potency,[2],inactive
O=C(OCCN1CCCCC1)C(O)(c1ccccc1)c1ccccc1,"activity, negative = cell killing",[1]; [4],-11.1%
same,"activity, negative = cell killing",[1]; [5],-8.82%
same,"activity, negative = cell killing",[1]; [6],-26.9%
same,Potency,[2],inactive
